Compound activity from PubChem.
Shown are actives, neighbours in structure and some others; about 2.4% of the full set was active somewhere.
D2 ag-1 = D2 dopamine receptor (human) agonism | P14416 | activation, % at 2 µM | 340,000 tested, 0.53% active | AID 485358 | HEK293 T-REx D2 cells, calcium flux agonist mode;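 active = activation over 3 SD above normal in the single-dose calcium agonist read, cut at about 30% in these data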
Target sequence (P14416 whole entry, looked up): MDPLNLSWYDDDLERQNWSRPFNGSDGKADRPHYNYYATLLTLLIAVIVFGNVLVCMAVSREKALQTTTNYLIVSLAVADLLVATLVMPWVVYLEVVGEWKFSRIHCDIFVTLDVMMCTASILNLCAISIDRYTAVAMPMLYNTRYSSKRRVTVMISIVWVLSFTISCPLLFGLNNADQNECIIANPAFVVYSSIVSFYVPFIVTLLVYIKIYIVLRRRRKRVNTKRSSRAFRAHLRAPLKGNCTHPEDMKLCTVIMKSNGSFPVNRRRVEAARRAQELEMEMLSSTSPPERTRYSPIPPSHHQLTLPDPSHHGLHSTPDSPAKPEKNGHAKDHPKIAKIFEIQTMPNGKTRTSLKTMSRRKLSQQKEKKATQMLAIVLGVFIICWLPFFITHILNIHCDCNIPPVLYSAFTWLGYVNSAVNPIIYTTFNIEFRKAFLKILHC
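In this primary screen, compounds producing a positive calcium signal within 180 s of addition to tetracycline-induced, force-coupled HEK293 Trex D2 cells are flagged; cells are dye-loaded with a no-wash calcium kit beforehand.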
D2 PAM-1 = positive allosteric modulators of human D2 dopamine receptor; HEK293 T-REx D2, calcium flux, EC20 dopamine potentiation; AID 485347; potentiation, % at 10 µM; 340,000 tested, 0.34% active; P14416;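 active = potentiation over 3 SD above the plate norm, cut at about 30% in these data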
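Potentiation of an EC20 dopamine calcium response measured kinetically over 180 s, after a preceding 180 s compound-only read flagging agonists. Cells: inducible Hek293 Trex D2 line, 4000/well, cultured overnight at 30 C before dye loading.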
D2 ag-2 = activates the human D2 dopamine receptor | P14416 | DiscoveRx PathHunter D2 beta-arrestin, luminescence, 90 min; 100% = 57 uM dopamine signal | activation, % (no concentration beside the values) | 360,000 tested, 0.084% active; in the data active = activation above about 40%
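Agonist mode: compounds alone added to overnight-plated D2 PathHunter cells for 90 min at 37 C, with 57 uM final dopamine (EC100) defining full response. Beta-arrestin recruitment detected by chemiluminescent reagent, read after 1 h at ambient temperature.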
D2 antag = antagonists of human D2 dopamine receptor. 340,000 tested, 2% active. inhibition, % at 10 µM. HEK293 TREx D2 cells, calcium flux, dopamine EC80. AID 485344; in the data active = inhibition above about 30%; inactive = below that, where a call was filed
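Dopamine at EC80 is the agonist stimulus; test compounds precede it by 180 s. Calcium flux read kinetically in a force-coupled, inducible HEK293 T-REx D2 cell line.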
D2 PAM-2 = positive allosteric modulators of human D2 dopamine receptor. DiscoveRx D2 beta-arrestin cells, luminescence, 90 min; 100% = 57 uM dopamine signal. potentiation, % (test concentration not listed). 360,000 tested, 0.23% active. AID 624464; in the data active = potentiation above about 50%
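D2 cells co-treated with compound plus 50 nM dopamine (EC20) for 90 min at 37 deg C to detect potentiation. Beta-arrestin recruitment was read as enzyme-fragment luminescence after 1 h at ambient temperature. Full response was set by 57 uM dopamine.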
A number is an active result; . = inactive; ? = inconclusive; / = not tested or not shown.

SMILES	D2 ag-1	D2 PAM-1	D2 ag-2	D2 antag	D2 PAM-2
CCc1ccc(NC(=O)N2CCN(c3nnc(C)c4c(C)n(-c5ccc(Cl)cc5)nc34)CC2)cc1	.	.	/	/	/
CCc1ccccc1NC(=O)CSc1nc2ncccc2o1	.	.	/	/	/
CC(=O)Nc1ccc(C)cc1-c1nc2ccccc2n(CC(=O)c2ccc(C)c(C)c2)c1=O	.	.	/	/	/
O=[N+]([O-])c1cccc(-c2ccc(CN3CCCCC3)o2)c1	.	.	.	81	.
COc1ccccc1N1CCN(C(=O)Cn2c(=O)nc(-c3ccccc3)c3cc(Cl)ccc32)CC1	.	.	/	/	/
CC1CCN(c2ccc(C(F)(F)F)cc2N)CC1	.	.	.	.	.
COc1ccc(C2=Nn3c(nnc3-c3ccccc3)SC2)cc1OC	.	.	.	.	.
Cc1ccc(CCNC(=O)c2cnc3c(C)cccn3c2=O)cc1	/	.	/	/	/
CC(C)COCC(CN(Cc1ccccc1)c1ccccc1)N1CCCC1 (stereo unspecified)	38	.	.	.	.
Cc1ccc2c(c1)N(CC(=O)NCCc1c[nH]c3ccccc13)C(=O)CO2	.	60.2	.	.	.
COc1cc(CCC(=O)OCC(=O)Nc2ccc(C(N)=O)cc2)cc(OC)c1OC	.	.	.	39	.
CCCN(Cc1cccs1)C(=O)Nc1ccc(F)c(Cl)c1	.	.	/	/	/
COc1ccc(N(C(=O)CNC(=O)c2ccco2)C(C(=O)NC2CCCC2)c2ccncc2)cc1 (stereo unspecified)	.	.	.	51.1	.
Cc1c(C)n(C)c2ccc(C(=O)NCCCN3CCN(c4ccc(F)cc4)CC3)cc12	.	.	.	.	.
CCOc1ccc(NC(=O)CC2C(=O)N(c3cccc(C)c3)C(=O)N2Cc2cccnc2)cc1 (stereo unspecified)	.	.	/	/	/
O=C(NCCc1ccccc1)c1ccc(-c2ccccc2C(F)(F)F)o1	.	.	.	.	.
CSc1ncc(C(=O)Nc2cc(Cl)ccc2C)c(-c2ccccc2)n1	.	.	/	/	/
Cn1ccnc1SCC(=O)Nc1ccc([N+](=O)[O-])cn1	.	.	.	.	.
CCOc1ccccc1-c1noc(CSc2nnc(-c3ccccc3)n2-c2ccc(F)cc2)n1	.	.	/	/	/
CC1CCN(CCCCOc2ccccc2-c2ccccc2)CC1	.	.	.	84	.
CCC(=O)Nc1ccc2c(c1)nc(CCN1CCC(C)CC1)n2C	.	.	.	.	.
COC(=O)COc1ccc(NC(=O)Cn2nc(-c3ccccc3)c3ccccc3c2=O)cc1	.	.	.	.	.
COc1cccc(C(=O)NCC2CCCN(C3CCCCC3)C2)c1OC (stereo unspecified)	.	.	.	57	.
COc1cccc(C(=O)N2CCN(CCCc3ccccc3)CC2)c1OC	.	.	.	.	.
Cc1cc(NC(=O)CCC(=O)N(C2CC2)C2(C(=O)NC3CCCC3)CCC(C)CC2)no1 (stereo unspecified)	.	.	.	37	.
SMILES	D2 ag-1	D2 PAM-1	D2 ag-2	D2 antag	D2 PAM-2
COc1cc(OC)c(N(C)C(=O)C2CCCN(c3ncnc4c3nc3n4CCCCC3)C2)cc1Cl (stereo unspecified)	.	.	/	/	/
Cc1ccc(Nc2sc(C(=O)c3ccccc3)c(N)c2S(=O)(=O)c2ccccc2)c(C)c1	.	.	/	/	/
O=C(O)c1ccc(-n2nnnc2SCc2ccccc2F)cc1	.	.	.	37	.
O=C(NC1CCN(Cc2ccccc2)CC1)c1cn(-c2ccccc2)nc1-c1cccnc1	.	.	.	75	.
CN(C)S(=O)(=O)N1CCCN(S(=O)(=O)N(C)C)CC1	.	42	.	.	.
CCc1cnc2c(c1SCC(=O)c1ccc(OC)cc1)c(=O)n(C)c(=O)n2C	.	.	/	/	/
Cc1cc2c(cc1S(=O)(=O)N1CCN(c3cccc(C)c3C)CC1)OCC(=O)N2	.	.	.	50	.
COc1cccc2cc(C(=O)NCc3ccccn3)c(=O)oc12	.	.	.	44	.
CCc1c(C)nc2nc(SCc3ccccc3Cl)[nH]n2c1=O	.	.	.	32	.
C[N+](C)(CCOc1ccccc1)Cc1ccccc1 (tested in a mixture with another compound)	.	.	?	.	74
